Molecules are shown by their SMILES.

Assay [1] deals with Sphingosine kinase 1 (Homo sapiens) (UniProt Q9NYA1). The following applies: at 1 µM.
In assay [2] the target is T1, Sphingosine kinase 2 (Homo sapiens) (UniProt Q9NRA0).
T1 sequence (whole entry): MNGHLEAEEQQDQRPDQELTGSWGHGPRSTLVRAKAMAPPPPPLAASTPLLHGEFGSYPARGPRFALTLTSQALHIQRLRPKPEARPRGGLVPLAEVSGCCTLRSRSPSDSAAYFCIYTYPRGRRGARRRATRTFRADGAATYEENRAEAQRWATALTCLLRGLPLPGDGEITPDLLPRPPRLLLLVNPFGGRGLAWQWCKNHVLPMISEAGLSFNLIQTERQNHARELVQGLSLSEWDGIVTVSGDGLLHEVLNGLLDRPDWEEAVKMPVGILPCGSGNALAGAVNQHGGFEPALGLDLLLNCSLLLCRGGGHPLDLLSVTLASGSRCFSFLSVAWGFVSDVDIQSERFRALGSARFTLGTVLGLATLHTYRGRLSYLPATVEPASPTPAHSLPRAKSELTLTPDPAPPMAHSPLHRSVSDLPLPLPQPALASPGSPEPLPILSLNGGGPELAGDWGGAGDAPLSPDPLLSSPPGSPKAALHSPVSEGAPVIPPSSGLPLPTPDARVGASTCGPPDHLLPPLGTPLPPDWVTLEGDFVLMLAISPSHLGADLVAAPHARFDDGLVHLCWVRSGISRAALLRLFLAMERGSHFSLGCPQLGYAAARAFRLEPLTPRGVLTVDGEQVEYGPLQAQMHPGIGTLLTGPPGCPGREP
The following applies: at 0.1 µM.

Assay [3] has as its target T1, Sphingosine kinase 2 (Homo sapiens). The following applies: at 1 µM.
Assay [4] deals with Casein kinase II subunit alpha (Homo sapiens) (UniProt P68400). The following applies: at 0.1 µM.
Casein kinase II subunit alpha (Homo sapiens), sequence (P68400 whole entry, looked up): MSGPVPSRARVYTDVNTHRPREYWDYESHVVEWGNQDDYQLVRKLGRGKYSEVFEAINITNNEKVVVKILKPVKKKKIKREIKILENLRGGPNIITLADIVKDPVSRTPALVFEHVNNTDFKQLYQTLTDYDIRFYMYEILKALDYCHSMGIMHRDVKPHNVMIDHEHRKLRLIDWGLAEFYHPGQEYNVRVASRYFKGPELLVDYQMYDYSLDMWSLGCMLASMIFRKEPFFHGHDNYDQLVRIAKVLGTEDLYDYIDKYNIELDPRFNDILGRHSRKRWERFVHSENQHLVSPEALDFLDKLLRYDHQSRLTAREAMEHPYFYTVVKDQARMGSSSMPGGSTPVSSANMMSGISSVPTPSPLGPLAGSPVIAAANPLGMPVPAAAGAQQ
For assay [5] the target is unchanged. The following applies: at 1 µM.
Assay [6] addresses T2, Inhibitor of nuclear factor kappa-B kinase subunit alpha (Homo sapiens) (UniProt O15111).
T2 sequence (whole entry): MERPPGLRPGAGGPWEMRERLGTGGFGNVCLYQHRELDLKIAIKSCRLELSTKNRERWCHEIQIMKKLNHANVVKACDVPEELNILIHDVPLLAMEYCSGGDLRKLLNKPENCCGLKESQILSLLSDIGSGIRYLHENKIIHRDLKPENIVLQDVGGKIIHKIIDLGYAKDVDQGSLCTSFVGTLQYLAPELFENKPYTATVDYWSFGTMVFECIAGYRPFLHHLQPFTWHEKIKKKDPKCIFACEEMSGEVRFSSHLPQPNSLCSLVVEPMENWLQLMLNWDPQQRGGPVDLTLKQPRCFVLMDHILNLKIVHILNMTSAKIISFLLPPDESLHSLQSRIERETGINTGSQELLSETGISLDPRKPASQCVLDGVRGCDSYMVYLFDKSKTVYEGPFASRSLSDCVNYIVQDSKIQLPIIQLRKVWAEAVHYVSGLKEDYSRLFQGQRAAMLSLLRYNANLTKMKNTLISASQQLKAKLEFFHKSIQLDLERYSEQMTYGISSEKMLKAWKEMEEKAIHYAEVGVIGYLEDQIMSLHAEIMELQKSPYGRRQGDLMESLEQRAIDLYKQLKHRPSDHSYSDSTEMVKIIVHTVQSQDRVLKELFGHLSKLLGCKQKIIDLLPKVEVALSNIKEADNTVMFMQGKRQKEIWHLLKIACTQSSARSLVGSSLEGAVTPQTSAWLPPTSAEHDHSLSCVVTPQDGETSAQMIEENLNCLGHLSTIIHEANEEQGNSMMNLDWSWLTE
Conditions: at 0.1 µM.

The target of assay [7] is T2, Inhibitor of nuclear factor kappa-B kinase subunit alpha (Homo sapiens). Conditions: at 1 µM.
Assay [8] deals with T3, Inhibitor of nuclear factor kappa-B kinase subunit beta (Homo sapiens) (UniProt O14920).
T3 sequence (whole entry): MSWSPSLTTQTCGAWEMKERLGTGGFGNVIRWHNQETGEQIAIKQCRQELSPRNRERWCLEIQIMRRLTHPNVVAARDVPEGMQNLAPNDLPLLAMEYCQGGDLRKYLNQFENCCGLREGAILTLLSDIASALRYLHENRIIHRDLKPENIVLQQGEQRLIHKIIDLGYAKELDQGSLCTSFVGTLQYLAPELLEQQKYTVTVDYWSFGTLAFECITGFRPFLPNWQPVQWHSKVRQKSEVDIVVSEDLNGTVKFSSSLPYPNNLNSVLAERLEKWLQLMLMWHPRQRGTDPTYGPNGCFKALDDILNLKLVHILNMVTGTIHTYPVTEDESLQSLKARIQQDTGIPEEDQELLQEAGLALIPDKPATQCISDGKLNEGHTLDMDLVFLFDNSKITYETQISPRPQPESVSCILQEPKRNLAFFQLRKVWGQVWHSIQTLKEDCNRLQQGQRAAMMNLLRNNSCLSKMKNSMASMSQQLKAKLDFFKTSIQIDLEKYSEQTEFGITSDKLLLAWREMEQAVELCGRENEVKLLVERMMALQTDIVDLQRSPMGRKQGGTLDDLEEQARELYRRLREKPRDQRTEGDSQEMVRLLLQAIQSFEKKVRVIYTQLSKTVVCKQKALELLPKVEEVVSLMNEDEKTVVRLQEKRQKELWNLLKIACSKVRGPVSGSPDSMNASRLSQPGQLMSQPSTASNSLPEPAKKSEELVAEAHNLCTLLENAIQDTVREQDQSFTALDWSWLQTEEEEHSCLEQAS
The following applies: at 0.1 µM.

The target in assay [9] is T3, Inhibitor of nuclear factor kappa-B kinase subunit beta (Homo sapiens). The following applies: at 1 µM.
For assay [10], the target named is T4, Inhibitor of nuclear factor kappa-B kinase subunit epsilon (Homo sapiens) (UniProt Q14164).
T4 sequence (whole entry): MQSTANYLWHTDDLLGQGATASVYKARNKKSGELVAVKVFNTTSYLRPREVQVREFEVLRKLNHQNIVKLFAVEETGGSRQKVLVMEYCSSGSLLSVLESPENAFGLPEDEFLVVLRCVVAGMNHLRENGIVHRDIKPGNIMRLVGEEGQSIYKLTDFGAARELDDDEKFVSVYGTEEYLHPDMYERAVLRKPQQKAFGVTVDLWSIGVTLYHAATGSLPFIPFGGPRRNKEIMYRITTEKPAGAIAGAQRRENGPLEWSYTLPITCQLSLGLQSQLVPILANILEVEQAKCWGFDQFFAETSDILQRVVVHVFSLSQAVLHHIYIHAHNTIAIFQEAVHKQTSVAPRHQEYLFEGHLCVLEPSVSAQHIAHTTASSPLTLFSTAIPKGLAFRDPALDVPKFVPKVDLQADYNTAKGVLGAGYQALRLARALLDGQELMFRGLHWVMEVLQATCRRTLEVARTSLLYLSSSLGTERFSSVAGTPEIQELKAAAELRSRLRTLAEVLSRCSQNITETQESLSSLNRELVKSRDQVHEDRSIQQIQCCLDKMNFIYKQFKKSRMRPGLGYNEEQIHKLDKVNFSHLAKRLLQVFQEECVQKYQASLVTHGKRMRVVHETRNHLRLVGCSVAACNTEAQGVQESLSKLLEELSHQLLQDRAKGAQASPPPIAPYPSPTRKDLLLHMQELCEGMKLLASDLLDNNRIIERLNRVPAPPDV
Conditions: at 0.1 µM.

Assay [11] has as its target T4, Inhibitor of nuclear factor kappa-B kinase subunit epsilon (Homo sapiens). The following applies: at 1 µM.
Assay [12] deals with T5, Serine/threonine-protein kinase Nek1 (Homo sapiens) (UniProt Q96PY6).
T5 sequence (whole entry): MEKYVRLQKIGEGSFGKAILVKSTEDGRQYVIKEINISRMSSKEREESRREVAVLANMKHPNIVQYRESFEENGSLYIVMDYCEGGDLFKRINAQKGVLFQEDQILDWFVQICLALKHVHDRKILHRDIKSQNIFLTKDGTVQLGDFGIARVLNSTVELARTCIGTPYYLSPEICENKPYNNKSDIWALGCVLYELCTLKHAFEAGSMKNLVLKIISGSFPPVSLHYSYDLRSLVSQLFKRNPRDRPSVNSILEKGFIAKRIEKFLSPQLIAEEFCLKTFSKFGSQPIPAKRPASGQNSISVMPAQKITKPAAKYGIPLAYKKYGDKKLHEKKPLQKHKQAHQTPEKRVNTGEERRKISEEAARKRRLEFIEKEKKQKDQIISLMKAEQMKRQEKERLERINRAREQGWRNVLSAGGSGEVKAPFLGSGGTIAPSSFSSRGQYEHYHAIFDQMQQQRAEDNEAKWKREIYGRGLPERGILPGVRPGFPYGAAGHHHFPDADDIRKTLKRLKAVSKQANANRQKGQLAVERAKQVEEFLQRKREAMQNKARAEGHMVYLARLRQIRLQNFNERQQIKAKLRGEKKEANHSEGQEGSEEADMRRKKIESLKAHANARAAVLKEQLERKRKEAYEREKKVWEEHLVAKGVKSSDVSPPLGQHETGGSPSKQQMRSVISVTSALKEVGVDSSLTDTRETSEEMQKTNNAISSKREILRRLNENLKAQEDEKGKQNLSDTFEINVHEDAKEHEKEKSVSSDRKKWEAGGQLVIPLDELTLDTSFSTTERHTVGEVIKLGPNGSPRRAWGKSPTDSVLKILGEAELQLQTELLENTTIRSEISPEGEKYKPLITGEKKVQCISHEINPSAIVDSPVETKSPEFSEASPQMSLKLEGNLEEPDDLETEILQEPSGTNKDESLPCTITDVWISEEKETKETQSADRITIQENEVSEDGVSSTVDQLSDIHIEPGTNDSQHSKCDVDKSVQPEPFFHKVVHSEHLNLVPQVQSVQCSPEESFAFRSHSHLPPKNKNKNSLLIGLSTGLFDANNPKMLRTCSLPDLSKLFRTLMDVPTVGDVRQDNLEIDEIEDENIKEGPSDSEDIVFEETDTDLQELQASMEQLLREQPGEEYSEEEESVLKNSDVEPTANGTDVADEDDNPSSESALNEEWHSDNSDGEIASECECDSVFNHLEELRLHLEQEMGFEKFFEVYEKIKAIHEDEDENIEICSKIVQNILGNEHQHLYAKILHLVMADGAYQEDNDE
Conditions: at 0.1 µM.

Assay [13] deals with T5, Serine/threonine-protein kinase Nek1 (Homo sapiens). Conditions: at 1 µM.
In assay [14] the target is T6, Serine/threonine-protein kinase Nek2 (Homo sapiens) (UniProt P51955).
T6 sequence (whole entry): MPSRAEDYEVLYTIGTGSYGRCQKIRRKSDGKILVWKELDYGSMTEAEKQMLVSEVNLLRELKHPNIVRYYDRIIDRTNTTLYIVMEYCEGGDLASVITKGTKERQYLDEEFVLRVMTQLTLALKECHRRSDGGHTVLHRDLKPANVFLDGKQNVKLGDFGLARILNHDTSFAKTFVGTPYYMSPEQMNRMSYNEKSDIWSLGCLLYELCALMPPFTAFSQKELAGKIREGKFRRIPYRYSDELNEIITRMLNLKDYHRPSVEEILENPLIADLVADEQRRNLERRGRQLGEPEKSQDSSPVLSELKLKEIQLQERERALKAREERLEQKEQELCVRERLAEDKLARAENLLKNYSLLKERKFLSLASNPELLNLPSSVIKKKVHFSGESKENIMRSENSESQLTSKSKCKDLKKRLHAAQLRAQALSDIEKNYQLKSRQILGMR
Conditions: at 0.1 µM.

In assay [15] the target is T6, Serine/threonine-protein kinase Nek2 (Homo sapiens). The following applies: at 1 µM.
Assay [16] concerns the target Serine/threonine-protein kinase Nek6 (Homo sapiens) (UniProt Q9HC98). The following applies: at 0.1 µM.
Assay [17] shares this target. The following applies: at 1 µM.
Assay [18] deals with Serine/threonine-protein kinase Nek7 (Homo sapiens) (UniProt Q8TDX7). The following applies: at 0.1 µM.
Serine/threonine-protein kinase Nek7 (Homo sapiens), sequence (Q8TDX7 whole entry, looked up): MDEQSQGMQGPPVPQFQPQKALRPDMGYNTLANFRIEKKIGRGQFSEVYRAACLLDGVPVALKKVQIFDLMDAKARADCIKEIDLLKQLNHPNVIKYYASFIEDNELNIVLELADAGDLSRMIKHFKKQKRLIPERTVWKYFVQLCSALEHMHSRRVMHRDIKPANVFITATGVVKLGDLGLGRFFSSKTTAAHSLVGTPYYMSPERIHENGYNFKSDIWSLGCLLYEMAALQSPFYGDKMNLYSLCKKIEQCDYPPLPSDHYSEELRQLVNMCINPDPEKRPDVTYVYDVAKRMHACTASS
For assay [19] the target is unchanged. Conditions: at 1 µM.
Assay [20] concerns the target T7, Serine/threonine-protein kinase Nek9 (Homo sapiens) (UniProt Q8TD19).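 Also: reported value is the mean percent inhibition of NEK9.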
T7 sequence (whole entry): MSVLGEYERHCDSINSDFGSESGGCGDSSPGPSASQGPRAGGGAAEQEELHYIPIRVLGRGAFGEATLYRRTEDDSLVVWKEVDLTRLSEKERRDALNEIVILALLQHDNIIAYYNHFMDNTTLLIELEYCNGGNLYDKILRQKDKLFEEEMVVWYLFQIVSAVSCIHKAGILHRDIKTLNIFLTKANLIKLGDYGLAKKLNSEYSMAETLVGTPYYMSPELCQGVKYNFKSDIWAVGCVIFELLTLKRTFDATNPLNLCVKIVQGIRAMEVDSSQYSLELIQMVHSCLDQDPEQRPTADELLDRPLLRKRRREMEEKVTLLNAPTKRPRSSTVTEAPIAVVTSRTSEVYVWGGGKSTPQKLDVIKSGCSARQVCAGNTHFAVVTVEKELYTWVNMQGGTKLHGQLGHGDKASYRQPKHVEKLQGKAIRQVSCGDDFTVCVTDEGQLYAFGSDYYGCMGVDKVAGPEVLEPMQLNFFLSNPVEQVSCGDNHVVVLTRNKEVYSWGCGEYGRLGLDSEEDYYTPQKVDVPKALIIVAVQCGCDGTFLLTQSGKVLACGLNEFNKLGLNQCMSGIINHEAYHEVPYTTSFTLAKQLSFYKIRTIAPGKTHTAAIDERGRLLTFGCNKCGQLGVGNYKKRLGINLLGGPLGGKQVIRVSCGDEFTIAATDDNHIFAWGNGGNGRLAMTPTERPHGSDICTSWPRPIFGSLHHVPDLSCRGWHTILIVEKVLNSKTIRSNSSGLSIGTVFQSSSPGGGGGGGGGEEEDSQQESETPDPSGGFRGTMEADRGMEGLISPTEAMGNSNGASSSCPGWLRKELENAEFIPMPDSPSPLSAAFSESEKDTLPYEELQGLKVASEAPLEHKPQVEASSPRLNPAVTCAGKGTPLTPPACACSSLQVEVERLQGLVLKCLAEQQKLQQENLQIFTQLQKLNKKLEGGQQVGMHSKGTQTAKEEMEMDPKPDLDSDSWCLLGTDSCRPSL
The following applies: at 0.1 µM.

Serine/threonine-protein kinase Nek6 (Homo sapiens), sequence (Q9HC98 whole entry): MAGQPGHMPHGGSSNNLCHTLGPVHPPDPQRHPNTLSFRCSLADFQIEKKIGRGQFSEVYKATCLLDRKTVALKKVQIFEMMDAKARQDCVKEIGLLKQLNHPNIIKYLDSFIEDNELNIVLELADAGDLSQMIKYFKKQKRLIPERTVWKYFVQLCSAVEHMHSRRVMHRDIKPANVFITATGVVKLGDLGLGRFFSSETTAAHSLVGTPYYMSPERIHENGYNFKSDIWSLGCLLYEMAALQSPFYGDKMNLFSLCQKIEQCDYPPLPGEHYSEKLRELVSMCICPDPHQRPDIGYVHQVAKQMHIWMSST
Sphingosine kinase 1 (Homo sapiens), sequence (Q9NYA1 whole entry): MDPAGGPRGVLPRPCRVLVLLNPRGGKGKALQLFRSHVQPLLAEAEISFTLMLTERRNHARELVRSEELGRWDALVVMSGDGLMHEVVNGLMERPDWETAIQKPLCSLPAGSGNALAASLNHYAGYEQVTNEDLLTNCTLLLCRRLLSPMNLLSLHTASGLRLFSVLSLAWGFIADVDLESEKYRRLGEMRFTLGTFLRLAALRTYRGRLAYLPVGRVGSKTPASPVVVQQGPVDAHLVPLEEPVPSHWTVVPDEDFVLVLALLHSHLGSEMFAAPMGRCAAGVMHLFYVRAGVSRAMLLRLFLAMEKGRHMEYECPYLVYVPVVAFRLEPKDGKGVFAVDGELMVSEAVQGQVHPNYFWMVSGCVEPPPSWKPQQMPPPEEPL

A word on the inhibition: it is the drop in the measured response relative to a control, in per cent. Take `Nc1nc(-c2ccc(F)cc2)c(-c2ccc3ncccc3n2)s1`: the inhibition in assay [1] is -1.38%; in assay [2], -1.13%; in [3] it was -1.05%; in assay [4], 6.47%; in assay [5], 13%; in assay [6] it was 2.92%. Also, the inhibition is 5.46% in assay [7]; 5.24% in assay [8]; 4.99% in assay [9]; 6.57% in [10]; 7.4% in assay [11]; 2.04% in assay [12]. The inhibition in assay [13] came to 36%; in assay [14], 4.57%; in assay [15], 6.71%; in assay [16], 2.87%; in assay [17], 5.03%; in assay [18], 3.03%. Also, the inhibition was 3.14% in assay [19] and 11.5% in assay [20].

The values above are taken from ChEMBL document CHEMBL1961873, “Compounds: GSK PKIS; Assays: Nanosyn kinase panel” (2012).
